Screens deposited in PubChem by National Center for Advancing Translational Sciences (NCATS).
HT1080NT lethal: qHTS for induction of synthetic lethality in tumor cells producing 2HG: qHTS for the HT-1080-NT fibrosarcoma cell line. 360,000 compounds, 1.6% hits. Potency, µM (doses to about 46.1 µM), without a hit: top-dose activity, negative = less viability, most hits filed as cytotoxic. HT-1080-NT fibrosarcoma viability, CellTiter-Glo ATP luminescence, 48 h;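 further: NT is the 2HG producing partner of a matched IDH1 knockdown line; 0% = DMSO-treated cells and -100% = media-only wells without cells; nearly all actives have a fitted effect of over 55% in size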
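Compounds were tested in concentration-response format on HT-1080-NT cells for 48 hours at 37 degrees C. Cell viability came from CellTiter-Glo luminescence; curves were classified by r2, response magnitude and activity.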
TDP1 cell CPT: qHTS for Inhibitors of human tyrosyl-DNA phosphodiesterase 1 (TDP1): qHTS in cells in presence of CPT; chicken DT40 Tdp1-/-;hTDP1 cells + 20 nM CPT, ATP luminescence, 48 h; Potency, µM (titrated, usually from 46.2 µM), for the others: top-dose activity change, negative = growth inhibition, actives largely listed as inhibitors; 420,000 compounds, 12% hits; AID 686979, 2013; further: nearly all actives have a fitted effect of over 55% in size
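Chicken DT40 Tdp1-/- cells stably complemented with human TDP1 were seeded at 400 cells/well in medium containing 20 nM camptothecin, exposed to pin-transferred compounds, and grown at 37 °C for at least 48 hr. Viability was read as ATP luminescence.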
KB-V1 MDR tox: qHTS assay for MDR1-selective chemotherapeutics: Primary screen using the drug-selected MDR subline cells KB-V1 | AID 1347076, 2019 | Potency, µM (doses to about 46.1 µM), usual class: cytotoxic | KB-V1 MDR cells viability, CellTiter-Glo, 72 h | 400,000 compounds, 3.4% hits; further: nearly all actives have a fitted effect of over 60% in size
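Cells of the MDR subline KB-V1 are plated, dosed with compound at multiple concentrations, and incubated 72 h at 37 degrees C; CellTiter-Glo is then added and luminescence read after 10 min.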
TDP1 cell noCPT: qHTS for Inhibitors of human tyrosyl-DNA phosphodiesterase 1 (TDP1): qHTS in cells in absence of CPT; DT40 Tdp1-/- hTDP1 cells, no CPT, ATP luminescence, 48 h; Potency, µM (highest dose often 46.2 µM), inactives show at the top dose activity change, negative = growth inhibition, usual class: inhibitors; 420,000 compounds, 15% hits; AID 686978, 2013; further: nearly all actives have a fitted effect of over 55% in size
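Chicken DT40 Tdp1-/- cells stably complemented with human TDP1 were seeded at 400 cells/well with DMSO in place of 20 nM camptothecin. After compound pinning, cells grew at least 48 hr at 37 °C; viability read by CellTiter-Glo luminescence.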
HT1080 IDH1KD tx: qHTS for induction of synthetic lethality in tumor cells producing 2HG: qHTS for the HT-1080-IDH1KD cell line; AID 686971, 2013; Potency, µM (top dose mostly 46.1 µM), for the others: at the top dose activity, negative = toxicity, most hits filed as cytotoxic; 360,000 compounds, 2% hits; HT-1080 IDH1 knockdown viability, ATP luminescence, 48 h;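 further: 0% = DMSO wells and -100% = cell-free medium wells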
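% activity derives from luminescence (CellTiter-Glo), normalised to DMSO and no-cell wells. HT-1080-IDH1KD cells, 750/well, had 48 h compound exposure at 37 °C.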
KB-3-1 tox: qHTS assay for MDR1-selective chemotherapeutics: Primary screen using the parental adenocarcinoma cell KB-3-1. KB-3-1 viability, CellTiter-Glo ATP luminescence, 72 h. Potency, µM (highest dose often 46.1 µM), most hits filed as cytotoxic. 400,000 compounds, 1.4% hits. AID 1347075, 2019; further: nearly all actives have a fitted effect of over 60% in size
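Viability of parental KB-3-1 cells, measured by CellTiter-Glo luminescence, followed a 72 h incubation at 37 °C with pinned compounds in phenol-red-free DMEM containing 10% FBS.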
Active calls of the source: *; [ ] = remark or other dose. Hits are enriched below; roughly 19% of the tested compounds scored in any of these assays. The call rests on the fitted dose curve; in most records, active means well fitted curve in the direction sought with a large enough effect; inconclusive means small, poorly fitted or top-dose-only effect, or another doubt; inactive means no such curve, though single readings can be large; an effect the other way counts as inactive or inconclusive. Unless noted, on the % scale 0 is the no-effect control and ±100 the full control effect; potency means the concentration at half of the fitted maximal effect.

Results for COc1ccc(C(=O)Nc2cc(S(=O)(=O)c3ccc(Cl)cc3)c(O)c(C)c2C)cc1 ?
TDP1 cell CPT: -29%; KB-V1 MDR tox: inactive; TDP1 cell noCPT: inconclusive; KB-3-1 tox: inactive

How did Cc1ccc(-c2nc(S(=O)(=O)c3ccccc3)c(SCC(=O)NCC3CCCO3)o2)cc1 (configuration not stated) do in these assays?
HT1080NT lethal: 0%; TDP1 cell CPT: inconclusive; KB-V1 MDR tox: inactive; TDP1 cell noCPT: 23µM*; HT1080 IDH1KD tx: -10%; KB-3-1 tox: inactive

What do the screens show for `O=C(/C=C\c1ccccc1)Nc1ccc(NC(=O)c2ccco2)cc1`?
HT1080NT lethal: inconclusive; TDP1 cell CPT: 12µM*; KB-V1 MDR tox: inactive; TDP1 cell noCPT: 23µM*; HT1080 IDH1KD tx: inconclusive; KB-3-1 tox: inactive

How did CCCCOc1ccc(CNC(=O)c2cccc(NC(=O)N3CCSc4ncccc43)c2)cc1 do in these assays?
TDP1 cell CPT: inconclusive; KB-V1 MDR tox: inactive; TDP1 cell noCPT: 16µM*; KB-3-1 tox: inconclusive

Results for CCOc1ccc(NS(=O)(=O)c2ccc(C(=O)NCC(c3ccco3)N3CCCC3)cc2)cc1 (configuration not stated) ?
HT1080NT lethal: -12%; TDP1 cell CPT: inconclusive; KB-V1 MDR tox: inactive; TDP1 cell noCPT: inconclusive; HT1080 IDH1KD tx: -3%; KB-3-1 tox: inactive

Results for Cc1cc(C)c(NC(=S)N(CCN2CCCCC2)Cc2ccco2)c(C)c1 ?
HT1080NT lethal: -26%; TDP1 cell CPT: inconclusive; KB-V1 MDR tox: inconclusive; TDP1 cell noCPT: 16µM*; HT1080 IDH1KD tx: -1%; KB-3-1 tox: inactive

What do the screens show for `O=C(/C(=C/O)N=Nc1ccccc1)c1ccncc1`?
HT1080NT lethal: inconclusive; TDP1 cell CPT: inconclusive; KB-V1 MDR tox: inactive; TDP1 cell noCPT: inconclusive; HT1080 IDH1KD tx: 2%[9.24 µM]; KB-3-1 tox: inactive

How did COc1cc(C)ccc1NC(=O)Cc1csc(NC(=O)Nc2ccccc2OC)n1 do in these assays?
HT1080NT lethal: inconclusive; TDP1 cell CPT: 23µM*; KB-V1 MDR tox: inconclusive; TDP1 cell noCPT: 23µM*; HT1080 IDH1KD tx: inconclusive; KB-3-1 tox: inconclusive

Results for c1ccc2[nH]c(-c3ccc4c(c3)OCO4)nc2c1 ?
HT1080NT lethal: 26µM*; TDP1 cell CPT: inconclusive; KB-V1 MDR tox: 13µM*; TDP1 cell noCPT: 18µM*; HT1080 IDH1KD tx: 26µM*; KB-3-1 tox: inconclusive

How did C[C@H]1NCc2cc(-c3ccc4c(=O)c(C(=O)O)cn(C5CC5)c4c3OC(F)F)ccc21 do in these assays?
TDP1 cell CPT: -23%; TDP1 cell noCPT: -14%

What do the screens show for `CC(C)=CNNC(=O)c1ccc(O)cc1`?
TDP1 cell CPT: 2%; KB-V1 MDR tox: inactive; TDP1 cell noCPT: 4%; KB-3-1 tox: inactive

Results for O=C1SC(SCc2ccccc2)=N/C1=C\c1ccco1 ?
HT1080NT lethal: -1%[9.24 µM]; TDP1 cell CPT: 8%; KB-V1 MDR tox: inactive; TDP1 cell noCPT: -15%; HT1080 IDH1KD tx: inconclusive; KB-3-1 tox: inactive

How did Cc1cccc(-n2nc(C(=O)Nc3ccccc3)n3c(=O)cc(-c4ccccc4)nc23)c1 do in these assays?
HT1080NT lethal: inconclusive; TDP1 cell CPT: inconclusive; KB-V1 MDR tox: inactive; TDP1 cell noCPT: 16µM*; HT1080 IDH1KD tx: 14%; KB-3-1 tox: inactive

Results for Cc1ccc(C(=O)COc2ccccc2C(=O)Nc2ccccc2)cc1 ?
HT1080NT lethal: 1%; TDP1 cell CPT: inconclusive; KB-V1 MDR tox: inconclusive; TDP1 cell noCPT: inconclusive; HT1080 IDH1KD tx: 4%; KB-3-1 tox: inactive

What do the screens show for `COc1ccc(C(=O)CN2CCN(CCN3C(=O)c4cccc5cccc(c45)C3=O)CC2)cc1`?
HT1080NT lethal: -27%; TDP1 cell CPT: inconclusive; KB-V1 MDR tox: inactive; TDP1 cell noCPT: 21µM*; HT1080 IDH1KD tx: -30%; KB-3-1 tox: inactive
